According to PubChem BioAssay AID1671202 (University of Kansas High Throughput Screening Laboratory, 2021):
Several values for one entry are separate records, joined by “and”; a condition that tells them apart may be missing. Equal values may be shown once. Among all 190,000 compounds or so, about 6,900 (3.6%) were called active. No stated cut-off is given here; in the data, active means inhibition above about 50%; inactive means the rest. What follows is part of a selection rich in actives, with near analogues and random picks from the rest.

What follows are compounds tested against Huntingtin (Homo sapiens) (UniProt P42858) (assay: mutant huntingtin-calmodulin interaction inhibitors – biochemical, AlphaScreen, primary screen (AID 1671202;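 further: 0% = both proteins with DMSO and 100% = one protein alone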)). Conditions: AlphaScreen His-mHTT/GST-CaM binding, luminescence; at 15 µM; stronger effect = higher value.
Huntingtin (Homo sapiens), sequence (P42858 whole entry, looked up, stated change not applied): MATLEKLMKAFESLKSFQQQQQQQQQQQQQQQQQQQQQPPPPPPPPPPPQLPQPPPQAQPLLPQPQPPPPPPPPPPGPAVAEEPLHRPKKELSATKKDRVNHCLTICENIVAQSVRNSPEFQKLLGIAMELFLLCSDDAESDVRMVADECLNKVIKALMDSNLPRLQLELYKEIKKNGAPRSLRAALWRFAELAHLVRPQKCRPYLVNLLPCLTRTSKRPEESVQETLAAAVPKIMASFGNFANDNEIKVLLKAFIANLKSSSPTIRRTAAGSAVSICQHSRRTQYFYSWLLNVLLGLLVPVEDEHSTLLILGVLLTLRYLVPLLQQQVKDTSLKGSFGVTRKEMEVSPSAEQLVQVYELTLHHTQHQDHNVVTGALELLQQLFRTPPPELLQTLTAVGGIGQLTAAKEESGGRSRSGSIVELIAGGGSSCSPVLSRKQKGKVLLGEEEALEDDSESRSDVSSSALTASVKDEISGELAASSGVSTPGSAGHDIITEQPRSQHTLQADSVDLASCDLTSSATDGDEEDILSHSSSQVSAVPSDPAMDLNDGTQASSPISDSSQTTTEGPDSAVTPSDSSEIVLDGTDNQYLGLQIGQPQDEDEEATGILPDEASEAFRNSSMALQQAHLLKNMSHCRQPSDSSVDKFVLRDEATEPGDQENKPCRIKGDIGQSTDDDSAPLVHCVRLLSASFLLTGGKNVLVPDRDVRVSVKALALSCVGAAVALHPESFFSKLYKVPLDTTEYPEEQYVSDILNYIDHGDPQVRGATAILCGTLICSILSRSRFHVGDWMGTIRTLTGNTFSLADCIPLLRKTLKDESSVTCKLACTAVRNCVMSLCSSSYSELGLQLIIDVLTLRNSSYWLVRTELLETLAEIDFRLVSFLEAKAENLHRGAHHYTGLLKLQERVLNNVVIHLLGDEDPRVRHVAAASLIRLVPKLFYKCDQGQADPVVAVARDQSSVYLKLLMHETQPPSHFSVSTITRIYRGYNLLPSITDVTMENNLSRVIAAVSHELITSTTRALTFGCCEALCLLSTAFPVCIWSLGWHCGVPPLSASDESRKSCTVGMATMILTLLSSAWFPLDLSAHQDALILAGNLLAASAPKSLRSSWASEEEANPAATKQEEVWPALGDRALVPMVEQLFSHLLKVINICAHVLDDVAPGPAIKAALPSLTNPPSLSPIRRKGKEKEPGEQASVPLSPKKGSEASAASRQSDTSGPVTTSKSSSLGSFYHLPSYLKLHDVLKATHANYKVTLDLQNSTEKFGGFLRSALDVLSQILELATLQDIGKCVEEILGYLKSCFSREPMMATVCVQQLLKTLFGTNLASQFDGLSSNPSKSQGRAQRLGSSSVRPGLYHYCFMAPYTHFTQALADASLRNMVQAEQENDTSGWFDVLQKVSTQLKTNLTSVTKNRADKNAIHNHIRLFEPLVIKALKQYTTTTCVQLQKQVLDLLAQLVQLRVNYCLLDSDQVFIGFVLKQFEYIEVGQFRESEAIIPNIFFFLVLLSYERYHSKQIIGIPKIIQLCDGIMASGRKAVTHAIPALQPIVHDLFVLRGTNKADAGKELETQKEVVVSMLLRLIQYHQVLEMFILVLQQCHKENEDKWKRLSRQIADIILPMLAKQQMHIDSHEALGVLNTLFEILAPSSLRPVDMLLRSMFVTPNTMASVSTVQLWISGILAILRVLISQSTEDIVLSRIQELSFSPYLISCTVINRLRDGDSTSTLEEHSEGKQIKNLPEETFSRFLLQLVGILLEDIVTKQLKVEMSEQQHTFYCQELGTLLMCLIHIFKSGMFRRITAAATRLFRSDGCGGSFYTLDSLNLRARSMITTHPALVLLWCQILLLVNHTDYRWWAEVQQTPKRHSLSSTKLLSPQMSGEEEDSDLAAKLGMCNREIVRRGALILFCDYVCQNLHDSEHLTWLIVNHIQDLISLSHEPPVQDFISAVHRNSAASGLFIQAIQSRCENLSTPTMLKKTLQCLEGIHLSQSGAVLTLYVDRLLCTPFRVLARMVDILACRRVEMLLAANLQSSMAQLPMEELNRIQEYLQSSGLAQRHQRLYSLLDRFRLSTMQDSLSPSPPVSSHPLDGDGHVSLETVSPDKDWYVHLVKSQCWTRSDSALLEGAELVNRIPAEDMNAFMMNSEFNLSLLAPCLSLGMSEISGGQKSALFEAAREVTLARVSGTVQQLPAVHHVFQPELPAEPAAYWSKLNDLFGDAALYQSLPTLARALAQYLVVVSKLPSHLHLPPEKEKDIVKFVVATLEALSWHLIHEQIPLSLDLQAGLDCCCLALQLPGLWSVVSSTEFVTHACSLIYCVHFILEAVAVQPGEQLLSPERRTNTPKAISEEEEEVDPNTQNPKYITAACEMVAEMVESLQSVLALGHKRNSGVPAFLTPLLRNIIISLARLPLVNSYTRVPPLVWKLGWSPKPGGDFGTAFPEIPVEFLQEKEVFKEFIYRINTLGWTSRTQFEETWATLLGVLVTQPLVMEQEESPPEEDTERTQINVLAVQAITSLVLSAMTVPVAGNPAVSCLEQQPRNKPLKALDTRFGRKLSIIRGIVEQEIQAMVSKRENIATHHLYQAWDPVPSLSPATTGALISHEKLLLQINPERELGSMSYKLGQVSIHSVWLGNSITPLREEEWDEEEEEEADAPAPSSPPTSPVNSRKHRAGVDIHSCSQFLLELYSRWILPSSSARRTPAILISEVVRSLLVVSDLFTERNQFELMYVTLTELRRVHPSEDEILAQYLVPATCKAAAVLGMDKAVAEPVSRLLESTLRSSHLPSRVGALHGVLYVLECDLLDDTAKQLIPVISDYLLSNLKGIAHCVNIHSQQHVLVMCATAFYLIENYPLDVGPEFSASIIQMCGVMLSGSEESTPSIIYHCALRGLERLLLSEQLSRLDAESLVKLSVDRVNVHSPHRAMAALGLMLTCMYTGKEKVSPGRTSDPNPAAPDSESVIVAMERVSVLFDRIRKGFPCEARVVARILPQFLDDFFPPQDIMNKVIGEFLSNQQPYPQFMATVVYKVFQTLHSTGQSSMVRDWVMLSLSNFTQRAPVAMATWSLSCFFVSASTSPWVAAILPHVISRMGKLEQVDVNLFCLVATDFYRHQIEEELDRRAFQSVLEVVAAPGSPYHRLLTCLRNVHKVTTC
For `CC(C)c1cc(=O)n2c(n1)SCC2CC(=O)N1CC2CC(C1)c1cccc(=O)n1C2` (stereo not given), the inhibition was -1.2% (inactive).
In the case of `O=c1cccc2n1CC1CC2CN(Cc2cc(Cl)ccc2O)C1` (stereo not given), the inhibition is reported as 3.2% (inactive).
`CC(C)CCn1c(=O)c(C(=O)Nc2ccccn2)c(O)c2ccccc21` was tested, and the inhibition was -1% (inactive).
In the case of `O=C(Cc1c[nH]c2ccccc12)N1CCCN(C2CCN(Cc3ccc(F)cc3)C2=O)CC1` (stereo not given), the inhibition is reported as 44.9% (inactive).
`CN1CCN(c2nnc(C(F)(F)F)s2)CC1` was tested, and the inhibition was -5% (inactive).
`CCN(CC)CC#CCOc1ccccc1` was tested, and the inhibition was -4.9% (inactive).
`O=[N+]([O-])c1cccc(C(Cl)Cl)c1` was tested, and the inhibition was -5.2% (inactive).
In the case of `CCOC(=O)c1ccc(NC(=O)c2cccn(Cc3ccc(C(F)(F)F)cc3)c2=O)cc1`, the inhibition is reported as 83.3% (active).
With `O=[N+]([O-])c1ccc(NCCNc2ccc([N+](=O)[O-])c3cccnc23)cc1` the inhibition was 1.26% (inactive).
`CCN(CC)CCNc1ccc([N+](=O)[O-])c2cccnc12` was tested, and the inhibition was -2.5% (inactive) and 9% (inactive).
`CC(=O)c1ccc(OC(NC(=O)Cc2ccccc2)C(Cl)(Cl)Cl)cc1` (stereo not given) was tested, and the inhibition was 50% (active).
With `COc1ccc(CCC(=O)N2CCC3(C2)C(=O)N(C)c2ccc(OC)cc23)cc1` (stereo not given) the inhibition was 6.74% (inactive).
With `CCCCS(=O)(=O)N1CCC2(C1)C(=O)N(C)c1ccc(OC)cc12` (stereo not given) the inhibition was 12.5% (inactive).
For `CCCn1c(=O)cc(C)c2ccc(OCC(=O)N3CCN(C)CC3)cc21`, the inhibition was -3.5% (inactive).
In the case of `COC(=O)c1ccc2[se]c(CC3CCCCC3)c(I)c2c1`, the inhibition is reported as -13.6% (inactive).
With `CC(C)CCNC(=O)CN1C(=O)C(C)N=C(c2ccccc2)c2ccccc21` (stereo not given) the inhibition was 5% (inactive).
For `Cc1csc(NC(=O)c2cccn(Cc3cccc([N+](=O)[O-])c3)c2=O)n1`, the inhibition was -9.9% (inactive).
For `CC(C)(CNc1ccc([N+](=O)[O-])c2cccnc12)CNS(=O)(=O)c1ccc(Cl)cc1`, the inhibition was 54% (active).
For `Nc1ccc(-c2ccc(N)c(N)c2)cc1N`, the inhibition was 92.1% (active).
In the case of `Nc1ccc(Cc2ccc(N)c(Cl)c2)cc1Cl`, the inhibition is reported as 14.7% (inactive).
